Laboratory results taken from the supplement of paper PMC7411054.
Structures can show the parent of a compound that is named as a salt.

Legend:
Assay in all cases: phenotypically active (imaging signature differs from DMSO and reproducible) at any of 0.3-9 uM (binary (1 = active, 0 = inactive)); higher = active
Details in all cases: treatment time: 24 h
A549-ACTB-RAB5A = system: A549-ACTB-RAB5A
Method in brief: (§1)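 The reporter lines, fifteen in total and built by gene editing in A549, HepG2 and WPMY1 cells, used BFP for segmentation alongside GFP and RFP/FusionRed markers. Each was treated at 0.3, 1, 3 or 9 µM for 24 h in four wells and then imaged live, with live-cell features normalised to solvent control wells. Deviation meant ≥3 of 4 wells beyond the 95th percentile of control Euclidean distances; reproducibility meant a median replicate Pearson correlation above the 95th percentile of non-replicates. Only conditions meeting both were scored as phenotypically active.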

A549-CANX-COX4 = system: A549-CANX-COX4
Method in brief: as §1

A549-GM130-SQSTM1 = system: A549-GM130-SQSTM1
Method in brief: as §1

A549-TP53BP1-CLTA = system: A549-TP53BP1-CLTA
Method in brief: as §1

A549-TUBA1B-RELA = system: A549-TUBA1B-RELA
Method in brief: as §1

HepG2-ACTB-RAB5A = system: HepG2-ACTB-RAB5A
Method in brief: as §1

HepG2-CANX-COX4 = system: HepG2-CANX-COX4
Method in brief: as §1

HepG2-GM130-SQSTM1 = system: HepG2-GM130-SQSTM1
Method in brief: as §1

HepG2-TP53BP1-CLTA = system: HepG2-TP53BP1-CLTA
Method in brief: as §1

HepG2-TUBA1B-RELA = system: HepG2-TUBA1B-RELA
Method in brief: as §1

WPMY1-ACTB-RAB5A = system: WPMY1-ACTB-RAB5A
Method in brief: as §1

WPMY1-CANX-COX4 = system: WPMY1-CANX-COX4
Method in brief: as §1

WPMY1-GM130-SQSTM1 = system: WPMY1-GM130-SQSTM1
Method in brief: as §1

WPMY1-TP53BP1-CLTA = system: WPMY1-TP53BP1-CLTA
Method in brief: as §1

WPMY1-TUBA1B-RELA = system: WPMY1-TUBA1B-RELA
Method in brief: as §1

Measured: phenotypically active

O=C(Nc1cccc(Br)c1)c1cccc(S(=O)(=O)N2CCCCCC2)c1
inactive: A549-ACTB-RAB5A 0 | A549-CANX-COX4 0 | A549-GM130-SQSTM1 0 | A549-TP53BP1-CLTA 0 | A549-TUBA1B-RELA 0 | HepG2-ACTB-RAB5A 0 | HepG2-CANX-COX4 0 | HepG2-GM130-SQSTM1 0 | HepG2-TP53BP1-CLTA 0 | HepG2-TUBA1B-RELA 0 | WPMY1-ACTB-RAB5A 0 | WPMY1-CANX-COX4 0 | WPMY1-GM130-SQSTM1 0 | WPMY1-TP53BP1-CLTA 0 | WPMY1-TUBA1B-RELA 0

COC(=O)C1CC23C=CCN4CCC5(c6ccccc6NC15[C@H]2C)C43 (stereo not given in full) [Vindolinine dichlorhydrate]
inactive: A549-ACTB-RAB5A 0 | A549-CANX-COX4 0 | A549-GM130-SQSTM1 0 | A549-TP53BP1-CLTA 0 | A549-TUBA1B-RELA 0 | HepG2-ACTB-RAB5A 0 | HepG2-CANX-COX4 0 | HepG2-GM130-SQSTM1 0 | HepG2-TP53BP1-CLTA 0 | HepG2-TUBA1B-RELA 0 | WPMY1-ACTB-RAB5A 0 | WPMY1-CANX-COX4 0 | WPMY1-GM130-SQSTM1 0 | WPMY1-TP53BP1-CLTA 0 | WPMY1-TUBA1B-RELA 0

C[C@@H]1O[C@@H](O[C@H]2C(=O)c3c(O)cc(O)cc3O[C@@H]2c2ccc(O)c(O)c2)[C@H](O)[C@H](O)[C@H]1O [Astilbin]
inactive: A549-ACTB-RAB5A 0 | A549-CANX-COX4 0 | A549-GM130-SQSTM1 0 | A549-TP53BP1-CLTA 0 | A549-TUBA1B-RELA 0 | HepG2-ACTB-RAB5A 0 | HepG2-CANX-COX4 0 | HepG2-GM130-SQSTM1 0 | HepG2-TP53BP1-CLTA 0 | HepG2-TUBA1B-RELA 0 | WPMY1-ACTB-RAB5A 0 | WPMY1-CANX-COX4 0 | WPMY1-GM130-SQSTM1 0 | WPMY1-TP53BP1-CLTA 0 | WPMY1-TUBA1B-RELA 0

O=[N+]([O-])c1c(Nc2cc(F)cc(Cl)c2)ccc2nonc12
inactive: A549-ACTB-RAB5A 0 | A549-CANX-COX4 0 | A549-GM130-SQSTM1 0 | A549-TP53BP1-CLTA 0 | A549-TUBA1B-RELA 0 | HepG2-ACTB-RAB5A 0 | HepG2-CANX-COX4 0 | HepG2-GM130-SQSTM1 0 | HepG2-TP53BP1-CLTA 0 | HepG2-TUBA1B-RELA 0 | WPMY1-ACTB-RAB5A 0 | WPMY1-CANX-COX4 0 | WPMY1-GM130-SQSTM1 0 | WPMY1-TP53BP1-CLTA 0 | WPMY1-TUBA1B-RELA 0

COc1ccc(CCN(C)CCCN2CCc3cc(OC)c(OC)cc3CC2=O)cc1OC [zatebradine]
inactive: A549-ACTB-RAB5A 0 | A549-CANX-COX4 0 | A549-GM130-SQSTM1 0 | A549-TP53BP1-CLTA 0 | A549-TUBA1B-RELA 0 | HepG2-ACTB-RAB5A 0 | HepG2-CANX-COX4 0 | HepG2-GM130-SQSTM1 0 | HepG2-TP53BP1-CLTA 0 | HepG2-TUBA1B-RELA 0 | WPMY1-ACTB-RAB5A 0 | WPMY1-CANX-COX4 0 | WPMY1-GM130-SQSTM1 0 | WPMY1-TP53BP1-CLTA 0 | WPMY1-TUBA1B-RELA 0

CS(=O)(=O)OCCCCOS(C)(=O)=O [busulfan]
inactive: A549-ACTB-RAB5A 0 | A549-CANX-COX4 0 | A549-GM130-SQSTM1 0 | A549-TP53BP1-CLTA 0 | A549-TUBA1B-RELA 0 | HepG2-ACTB-RAB5A 0 | HepG2-CANX-COX4 0 | HepG2-GM130-SQSTM1 0 | HepG2-TP53BP1-CLTA 0 | HepG2-TUBA1B-RELA 0 | WPMY1-ACTB-RAB5A 0 | WPMY1-CANX-COX4 0 | WPMY1-GM130-SQSTM1 0 | WPMY1-TP53BP1-CLTA 0 | WPMY1-TUBA1B-RELA 0

O=C(O)CCCc1ccccc1 [Sodium 4-Phenylbutyrate]
inactive: A549-ACTB-RAB5A 0 | A549-CANX-COX4 0 | A549-GM130-SQSTM1 0 | A549-TP53BP1-CLTA 0 | A549-TUBA1B-RELA 0 | HepG2-ACTB-RAB5A 0 | HepG2-CANX-COX4 0 | HepG2-GM130-SQSTM1 0 | HepG2-TP53BP1-CLTA 0 | HepG2-TUBA1B-RELA 0 | WPMY1-ACTB-RAB5A 0 | WPMY1-CANX-COX4 0 | WPMY1-GM130-SQSTM1 0 | WPMY1-TP53BP1-CLTA 0 | WPMY1-TUBA1B-RELA 0

COC(=O)/C=C/c1cccc(N(Cc2ccc(-c3ccc(N(C)C)cc3)cc2)C(=O)C2CCCCC2)c1 [fexaramine]
inactive: A549-ACTB-RAB5A 0 | A549-CANX-COX4 0 | A549-GM130-SQSTM1 0 | A549-TP53BP1-CLTA 0 | A549-TUBA1B-RELA 0 | HepG2-ACTB-RAB5A 0 | HepG2-CANX-COX4 0 | HepG2-GM130-SQSTM1 0 | HepG2-TP53BP1-CLTA 0 | HepG2-TUBA1B-RELA 0 | WPMY1-ACTB-RAB5A 0 | WPMY1-CANX-COX4 0 | WPMY1-GM130-SQSTM1 0 | WPMY1-TP53BP1-CLTA 0 | WPMY1-TUBA1B-RELA 0

O=C(O)c1c(Sc2ccccc2)c2cc(Cl)ccc2n1Cc1ccc(Cl)cc1
inactive: A549-ACTB-RAB5A 0 | A549-CANX-COX4 0 | A549-GM130-SQSTM1 0 | A549-TP53BP1-CLTA 0 | A549-TUBA1B-RELA 0 | HepG2-ACTB-RAB5A 0 | HepG2-CANX-COX4 0 | HepG2-GM130-SQSTM1 0 | HepG2-TP53BP1-CLTA 0 | HepG2-TUBA1B-RELA 0 | WPMY1-ACTB-RAB5A 0 | WPMY1-CANX-COX4 0 | WPMY1-GM130-SQSTM1 0 | WPMY1-TP53BP1-CLTA 0 | WPMY1-TUBA1B-RELA 0

NCCCC(O)(P(=O)(O)O)P(=O)(O)O [alendronate]
inactive: A549-ACTB-RAB5A 0 | A549-CANX-COX4 0 | A549-GM130-SQSTM1 0 | A549-TP53BP1-CLTA 0 | A549-TUBA1B-RELA 0 | HepG2-ACTB-RAB5A 0 | HepG2-CANX-COX4 0 | HepG2-GM130-SQSTM1 0 | HepG2-TP53BP1-CLTA 0 | HepG2-TUBA1B-RELA 0 | WPMY1-ACTB-RAB5A 0 | WPMY1-CANX-COX4 0 | WPMY1-GM130-SQSTM1 0 | WPMY1-TP53BP1-CLTA 0 | WPMY1-TUBA1B-RELA 0

c1ccc2c(c1)CN1CCCC1=N2 [Desoxypeganine Hydrochloride]
inactive: A549-ACTB-RAB5A 0 | A549-CANX-COX4 0 | A549-GM130-SQSTM1 0 | A549-TP53BP1-CLTA 0 | A549-TUBA1B-RELA 0 | HepG2-ACTB-RAB5A 0 | HepG2-CANX-COX4 0 | HepG2-GM130-SQSTM1 0 | HepG2-TP53BP1-CLTA 0 | HepG2-TUBA1B-RELA 0 | WPMY1-ACTB-RAB5A 0 | WPMY1-CANX-COX4 0 | WPMY1-GM130-SQSTM1 0 | WPMY1-TP53BP1-CLTA 0 | WPMY1-TUBA1B-RELA 0
